The full list was thinned out, with hits kept by preference.
nsP2pro inh = inhibitors of chikungunya virus nsP2 protease; Q8JUX6; hit rate 1.1% among 31,000; Potency, µM (highest dose often 24.9 µM), actives largely listed as inhibitors; FRET peptide cleavage, nsP2pro, fluorescence 1 h; AID 1964107; note: nearly all actives have a fitted effect of over 60% in size
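FRET cleavage of 2.5 uM peptide 2 by 150 nM CHIKV protease domain at pH 8.0 (Tris, Tween 20). Compounds at 7 concentrations (up to 25 uM) preincubated 15 min. Fluorescence read after 1 h at room temperature.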
CHIKV nsP2 cell = inhibits CHIKV nsP2 protease in cells; shares compounds with nsP2pro inh; cell-based CHIKV nsP2 protease reporter assay; hit rate 10% among 450; Potency, µM (top dose mostly 51.1 µM), usual class: inhibitors; note: nearly all actives have a fitted effect of over 70% in size
NSP2 full ctr = full-length CHIKV NSP2 protease inhibition, selectivity; AID 1964101; Full-length CHIKV NSP2 protease enzymatic counterscreen; hit rate 39% among 410; Potency, µM (series often up to 50.7 µM), actives largely listed as inhibitors; shares compounds with nsP2pro inh; note: nearly all actives have a fitted effect of over 65% in size
Furin counter = human furin inhibition, counterscreen for nsP2pro inhibitors; Recombinant human furin enzymatic counterscreen, fluorogenic substrate; hit rate 6% among 410; shares compounds with nsP2pro inh; Potency, µM (doses to about 50.6 µM), actives largely listed as inhibitors; AID 1964102
Target sequence (P09958 whole entry, looked up): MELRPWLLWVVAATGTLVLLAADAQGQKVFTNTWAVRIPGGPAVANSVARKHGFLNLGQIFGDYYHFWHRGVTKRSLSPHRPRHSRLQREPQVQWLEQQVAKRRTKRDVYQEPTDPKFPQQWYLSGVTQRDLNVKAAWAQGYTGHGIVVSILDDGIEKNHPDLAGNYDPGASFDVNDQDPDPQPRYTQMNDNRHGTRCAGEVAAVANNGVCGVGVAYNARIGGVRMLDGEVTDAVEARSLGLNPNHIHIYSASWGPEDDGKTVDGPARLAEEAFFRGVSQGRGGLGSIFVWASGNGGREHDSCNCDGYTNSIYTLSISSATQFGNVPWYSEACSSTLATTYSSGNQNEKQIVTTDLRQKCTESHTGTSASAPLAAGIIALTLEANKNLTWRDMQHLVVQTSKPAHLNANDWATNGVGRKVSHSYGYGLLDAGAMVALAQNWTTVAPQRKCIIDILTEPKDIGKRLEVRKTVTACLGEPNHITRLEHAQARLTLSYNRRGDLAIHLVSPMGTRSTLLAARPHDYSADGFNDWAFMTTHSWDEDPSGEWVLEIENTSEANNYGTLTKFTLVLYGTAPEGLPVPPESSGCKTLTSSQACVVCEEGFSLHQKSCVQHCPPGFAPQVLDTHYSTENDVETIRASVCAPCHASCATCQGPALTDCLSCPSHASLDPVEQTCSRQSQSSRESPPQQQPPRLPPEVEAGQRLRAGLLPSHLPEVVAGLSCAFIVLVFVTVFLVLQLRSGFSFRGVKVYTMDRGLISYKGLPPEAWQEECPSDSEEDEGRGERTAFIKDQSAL
nsP2 NS23 pep = blocks CHIKV nsP2 protease cleavage of endogenous NS2/3 peptide; shares compounds with nsP2pro inh; Purified CHIKV nsP2 protease, endogenous NS2/3 peptide cleavage; Potency, µM (highest dose often 51 µM), hits mostly inhibitors; hit rate 34% among 410; note: nearly all actives have a fitted effect of over 55% in size
Papain cs = papain protease inhibition, counterscreen for nsP2pro inhibitors; Potency, µM (titrated, usually from 51 µM), usual class: inhibitors; AID 1964104; hit rate 5% among 410; shares compounds with nsP2pro inh; purified papain protease activity, enzymatic inhibition
nsP2pro confirm = CHIKV nsP2 protease inhibition, confirmatory qHTS. shares compounds with nsP2pro inh. CHIKV nsP2 protease enzymatic activity, qHTS. Potency, µM (titrated, usually from 25.5 µM), usual class: inhibitors. hit rate 43% among 410. AID 1964105; note: nearly all actives have a fitted effect of over 75% in size
HCV NS3 counter = selectivity counter-screen for CHIKV nsP2 protease inhibitors: HCV NS3/4A | hit rate 20% among 410 | Potency, µM (titrated, usually from 50.9 µM), most hits filed as inhibitors | HCV NS3/4A protease biochemical counterscreen | shares compounds with nsP2pro inh | AID 1964106; note: nearly all actives have a fitted effect of over 55% in size
A number is an active result; n = inactive; u = inconclusive; [ ] = remark or other dose. Calls come from the whole dose curve.

SMILES | nsP2pro inh | others
Cn1cc(-c2ccc3c(n2)CN(Cc2ccc(F)cc2)C(=O)CO3)cn1 | n
O=C(C1CC1)N1C[C@@H]2OCC(=O)N(Cc3ccc(F)cc3)[C@@H]2C1 | n
CCCCN(CC)c1nc(C)nc2c1c(C)cn2-c1c(C)cc(C)cc1C | n
CC(=O)Nc1ccc(CN2CC(Oc3ccc4c(c3)OCO4)C2)cc1 | n
C/C=C/c1cc(OC)c2c(c1)[C@@H](C)[C@@H](c1ccc(O)c(OC)c1)O2 | n
CCC(Nc1ncnc2nc[nH]c12)c1nc2cccc(F)c2c(=O)n1-c1ccccc1 (stereo not drawn) | n
O=C(O)C(S)C(S)C(=O)O (stereo not drawn) | 8.8µM | CHIKV nsP2 cell=n;NSP2 full ctr=u;Furin counter=n;nsP2 NS23 pep=u;Papain cs=u;nsP2pro confirm=u;HCV NS3 counter=n
COC(=O)[C@@H](NC(=O)[C@H](CC(C)C)NC(=O)N(Cc1ccccc1)C[C@@H](O)[C@H](Cc1ccccc1)NC(=O)OC(C)(C)C)C(C)C | n[5.1 µM]
Nc1nc(CC(=O)Nc2ccc(CCNC[C@H](O)c3ccccc3)cc2)cs1 | n
Cc1ccc(NC(=O)c2cnn3c(C)cc(C)nc23)cc1 | n
CN1C(=O)[C@]23C[C@H]4C(C)(C)[C@]5(CNc6c5ccc5c6OC=CC(C)(C)O5)C[C@@]41CN2CC[C@@]3(C)O | n
O=C(O)c1ccc(N2C(=O)/C(=C/c3ccc(-c4ccc([N+](=O)[O-])cc4)o3)C=C2c2ccccc2)cc1 | 7.9µM | CHIKV nsP2 cell=n;NSP2 full ctr=u;Furin counter=n;nsP2 NS23 pep=n;Papain cs=18µM;nsP2pro confirm=n;HCV NS3 counter=n
COc1ccccc1NC(=O)CCCOc1cc(=O)n(C)c2ccccc12 | n
Oc1ccc(CNc2ccccc2F)c2cccnc12 | 3.1µM | CHIKV nsP2 cell=n;NSP2 full ctr=15µM;Furin counter=n;nsP2 NS23 pep=11µM;Papain cs=n;nsP2pro confirm=1.9µM;HCV NS3 counter=n
COc1ccc(Cl)cc1C(=O)Nc1ccc(-c2nnc3n2CCCCC3)cc1 | n
CCn1ccc(C(=O)N2CC[C@H](c3nc(C)no3)[C@H](NC(=O)C3CC3)C2)n1 | n
c1c2c(cc3c1OCO3)-c1cc3ccc4c(c3c[n+]1CC2)OCO4 | u | CHIKV nsP2 cell=n;NSP2 full ctr=u;Furin counter=4.1µM;nsP2 NS23 pep=u;Papain cs=n;nsP2pro confirm=u;HCV NS3 counter=n
Fc1cnc(-c2ccccc2C(F)F)nc1NCc1ccc(-n2ccnn2)cc1 | n
Cc1cccc(N(C)C(=O)CN(C)S(=O)(=O)c2ccc3[nH]c4c(c3c2)CCCC4)c1 | u | CHIKV nsP2 cell=n
O=C1Nc2ccccc2CN(C/C=C/c2ccccc2)C12CCNC2 (stereo not drawn) | n
CCC(C)/C=C(C)/C=C/C1=CC2=C(Cl)C(=O)C(C)(OC(C)=O)C(=O)C2=CO1 (stereo not drawn) | u | CHIKV nsP2 cell=n;NSP2 full ctr=u;Furin counter=n;nsP2 NS23 pep=u;Papain cs=u;nsP2pro confirm=u;HCV NS3 counter=n
CC[C@H]1OC(=O)[C@H](C)[C@@H](O[C@H]2C[C@@](C)(OC)[C@@H](O)[C@H](C)O2)[C@H](C)[C@@H](O[C@@H]2O[C@H](C)C[C@H](N(C)C)[C@H]2O)C(C)(O)C[C@@H](C)/C(=N\OCOCCOC)[C@H](C)[C@@H](O)[C@]1(C)O (stereo partly drawn) | n
CC(C)CCNC(=O)[C@H]1CN(Cc2ccccc2)C[C@H]1C(=O)O | n
OCc1ccc(-c2ccc3ncnc(NCc4nccs4)c3c2)o1 | 8.9µM | CHIKV nsP2 cell=u;NSP2 full ctr=10µM;Furin counter=n;nsP2 NS23 pep=21µM;Papain cs=n;nsP2pro confirm=u;HCV NS3 counter=3.7µM

Bioassay records: PubChem BioAssay, National Center for Advancing Translational Sciences (NCATS)
